Only a selection was taken, and hits are over-represented in it overall.
DT40 TDP1 no CPT: qHTS for Inhibitors of human tyrosyl-DNA phosphodiesterase 1 (TDP1): qHTS in cells in absence of CPT. DT40 Tdp1-/- hTDP1 cells, no CPT, ATP luminescence, 48 h. Potency, µM (series often up to 46.2 µM), without a hit: top-dose activity change, negative = growth inhibition, actives largely listed as inhibitors. 15% of 420,000 active. AID 686978, 2013; note: potency is the fitted concentration of half-maximal effect; nearly all actives have a fitted effect of over 55% in size
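A cellular qHTS used chicken DT40 cells lacking endogenous Tdp1 but carrying stably transfected human TDP1. Compounds were applied without camptothecin, and cell growth kinetics were judged by ATP-dependent luminescence after ≥48 hr.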
HT1080 IDH1KD tx: qHTS for induction of synthetic lethality in tumor cells producing 2HG: qHTS for the HT-1080-IDH1KD cell line | Potency, µM (top dose mostly 46.1 µM), inactives show at the top dose activity, negative = toxicity, actives largely listed as cytotoxic | 2% of 360,000 active | HT-1080 IDH1 knockdown viability, ATP luminescence, 48 h;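 note: potency is the fitted concentration of half-maximal effect; 0% = DMSO wells and -100% = cell-free medium wells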
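Cytotoxicity counter-line: IDH1KD HT-1080, 48 h, CellTiter-Glo. Curves classed by r2, magnitude and activity.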
HT1080NT lethal: qHTS for induction of synthetic lethality in tumor cells producing 2HG: qHTS for the HT-1080-NT fibrosarcoma cell line; HT-1080-NT fibrosarcoma viability, CellTiter-Glo ATP luminescence, 48 h; Potency, µM (series often up to 46.1 µM), without a hit: at the top dose activity, negative = less viability, hits mostly cytotoxic; 1.6% of 360,000 active;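 note: NT is the 2HG producing partner of a matched IDH1 knockdown line; potency is the fitted concentration of half-maximal effect; 0% = DMSO-treated cells and -100% = media-only wells without cells; nearly all actives have a fitted effect of over 55% in size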
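Viability of the 2HG-overproducing fibrosarcoma line after 48 hours of compound exposure at 37 degrees C was determined by luminescence with CellTiter-Glo, and concentration-effect curves were then fitted and categorized.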
IL-1B inflam inh: qHTS for Inhibitors of Inflammasome Signaling: IL-1-beta AlphaLISA Primary Screen | THP-1 LPS/ATP IL-1B secretion, AlphaLISA, 16 h; stronger effect = lower value | activity change, % at 57.5 µM | 4.7% of 360,000 active | AID 743279, 2014; in the data active = activity change below about -50%; inconclusive = mostly about -30% to -49%
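THP-1 cells pretreated 1 hr with compounds (up to 57.5 uM final), then stimulated with LPS (250 ng/mL final) plus ATP (1.25 mM final); secreted IL-1B measured by AlphaLISA after 16 hr, decreased signal indicating inhibition.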
TDP1 cell CPT: qHTS for Inhibitors of human tyrosyl-DNA phosphodiesterase 1 (TDP1): qHTS in cells in presence of CPT; AID 686979, 2013; Potency, µM (top dose mostly 46.2 µM), for the others: at the highest dose activity change, negative = growth inhibition, hits mostly inhibitors; chicken DT40 Tdp1-/-;hTDP1 cells + 20 nM CPT, ATP luminescence, 48 h; 12% of 420,000 active; note: potency is the fitted concentration of half-maximal effect; nearly all actives have a fitted effect of over 55% in size
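Chicken DT40 Tdp1-/- cells stably complemented with human TDP1 were seeded at 400 cells/well in medium containing 20 nM camptothecin, exposed to pin-transferred compounds, and grown at 37 °C for at least 48 hr. Viability was read as ATP luminescence.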
ALOX12 inh: Primary qHTS assay for inhibitors of human arachidonate 12S-lipoxygenase (ALOX12): Round 2; purified 12hLO, xylenol orange hydroperoxide absorbance; 1.1% of 580,000 active; Potency, µM (highest dose often 108 µM), without a hit: top-dose activity change, negative = inhibition, hits mostly inhibitors; Polyunsaturated fatty acid lipoxygenase ALOX12 (Homo sapiens), P18054; note: potency is the fitted concentration of half-maximal effect
Target sequence (P18054 whole entry, looked up): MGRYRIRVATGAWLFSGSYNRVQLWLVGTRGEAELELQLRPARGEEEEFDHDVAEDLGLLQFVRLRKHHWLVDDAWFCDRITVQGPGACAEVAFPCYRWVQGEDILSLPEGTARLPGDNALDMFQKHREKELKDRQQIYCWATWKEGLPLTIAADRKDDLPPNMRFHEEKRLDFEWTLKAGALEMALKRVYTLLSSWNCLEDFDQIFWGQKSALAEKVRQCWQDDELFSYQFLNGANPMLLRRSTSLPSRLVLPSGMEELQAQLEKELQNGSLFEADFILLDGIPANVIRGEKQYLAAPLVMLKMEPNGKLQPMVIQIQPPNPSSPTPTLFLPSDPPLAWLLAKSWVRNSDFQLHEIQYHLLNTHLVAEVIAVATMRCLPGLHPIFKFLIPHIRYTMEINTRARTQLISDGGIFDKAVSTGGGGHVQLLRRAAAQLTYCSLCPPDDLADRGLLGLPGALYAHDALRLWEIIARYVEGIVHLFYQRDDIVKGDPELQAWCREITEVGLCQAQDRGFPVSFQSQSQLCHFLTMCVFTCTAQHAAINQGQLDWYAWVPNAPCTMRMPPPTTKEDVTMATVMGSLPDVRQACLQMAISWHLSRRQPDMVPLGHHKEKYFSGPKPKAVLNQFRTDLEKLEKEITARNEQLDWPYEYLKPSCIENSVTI
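Hydroperoxide product was detected by ferrous iron/xylenol orange as the 573 to 405 nm absorbance ratio. Arachidonic acid at 40 uM (final) was turned over for 30 min at room temperature by 150 nM human 12hLO, pH 7.0 Hepes buffer, after 15 min compound preincubation.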
An asterisk follows results filed as active; [ ] = dose if it differs, or a comment. Unless noted, calls come from the whole dose curve; as a rule, active = well fitted curve in the direction sought with a large enough effect; inconclusive = small, poorly fitted or top-dose-only effect, or another doubt; inactive = no such curve, though single readings can be large; an effect the other way counts as inactive or inconclusive. Unless noted, % is set by controls: 0 for no effect and ±100 for the full control effect.

How did O=C(/C=C/c1ccccc1)Nc1cccc(S(=O)(=O)Nc2ccccc2F)c1 do in these assays?
DT40 TDP1 no CPT: 15µM*; HT1080 IDH1KD tx: -13%; HT1080NT lethal: 2%; IL-1B inflam inh: -54*; TDP1 cell CPT: 15µM*; ALOX12 inh: 22µM*

Results for O=C(CN1C(=O)NC2(CCCc3ccccc32)C1=O)c1ccc(Br)cc1 (stereo not drawn) ?
DT40 TDP1 no CPT: 13µM*; HT1080 IDH1KD tx: 2%; HT1080NT lethal: 0%; IL-1B inflam inh: -8; TDP1 cell CPT: inconclusive; ALOX12 inh: inconclusive

How did CN1CCN(C2CCCCC2NS(=O)(=O)c2ccc(Cl)cc2)CC1 (stereo not drawn) do in these assays?
DT40 TDP1 no CPT: 5%; HT1080 IDH1KD tx: -14%; HT1080NT lethal: -14%; IL-1B inflam inh: 0; TDP1 cell CPT: -17%

What do the screens show for `O=C(NC1CCC1)C1=NO[C@@H]2CN(CCc3ccccc3)C[C@H]12`?
ALOX12 inh: -7%[176 µM]

What do the screens show for `O=C(CSc1nc(-c2ccccc2)[nH]c1-c1ccccc1)Nc1ccc2c(c1)OCCO2`?
DT40 TDP1 no CPT: 9.2µM*; TDP1 cell CPT: 10µM*; ALOX12 inh: 0%

Results for COc1ccc(/C=N\NC(=O)c2ccc([N+](=O)[O-])c(C)c2)cc1COc1ccccc1C(N)=O ?
DT40 TDP1 no CPT: -21%; HT1080 IDH1KD tx: -3%; HT1080NT lethal: 6%; IL-1B inflam inh: inactive; TDP1 cell CPT: -29%; ALOX12 inh: 1%

How did O=C(O)Cc1sc(-c2ccccc2Cl)nc1-c1ccccc1 do in these assays?
DT40 TDP1 no CPT: -11%; HT1080 IDH1KD tx: 6%; HT1080NT lethal: 0%; IL-1B inflam inh: 7; TDP1 cell CPT: -6%; ALOX12 inh: 0%

What do the screens show for `CC(C)C(Sc1nnc(-c2ccccc2)o1)C(=O)NCc1cccnc1` (stereo not drawn)?
ALOX12 inh: -25%

What do the screens show for `Brc1ccc(-c2nnc(-c3ccccc3)c(N3CCSCC3)n2)cc1`?
DT40 TDP1 no CPT: 26µM*; HT1080 IDH1KD tx: -10%; HT1080NT lethal: -13%; IL-1B inflam inh: -1; TDP1 cell CPT: inconclusive; ALOX12 inh: 0%

How did CC(C)S(=O)(=O)c1csc(C(=O)Nc2ccc(F)cc2)c1N do in these assays?
DT40 TDP1 no CPT: inconclusive; HT1080 IDH1KD tx: inconclusive; HT1080NT lethal: inconclusive; IL-1B inflam inh: -27; TDP1 cell CPT: 21µM*; ALOX12 inh: 6%

Results for OCC1CCCC(n2cnc3c(=S)nc[nH]c32)O1 (stereo not drawn) ?
DT40 TDP1 no CPT: 4%; HT1080 IDH1KD tx: 3%; HT1080NT lethal: 2%; IL-1B inflam inh: 33; TDP1 cell CPT: 6%; ALOX12 inh: inconclusive

How did COc1ccccc1N1CCN(C2CCCCC2NS(=O)(=O)c2ccc(Cl)cc2)CC1 (stereo not drawn) do in these assays?
DT40 TDP1 no CPT: 23µM*; HT1080 IDH1KD tx: -26%; HT1080NT lethal: -26%; IL-1B inflam inh: -72*; TDP1 cell CPT: 23µM*

How did O=S(=O)(NCCc1csc2nc(-c3ccccc3)nn12)c1ccc(Oc2ccccc2)cc1 do in these assays?
DT40 TDP1 no CPT: inconclusive; TDP1 cell CPT: inconclusive; ALOX12 inh: -19%

Results for Cn1c(=O)n(C)c2cc(N3CCOCC3)c(NS(=O)(=O)c3ccc(Cl)cc3)cc21 ?
DT40 TDP1 no CPT: 13µM*; TDP1 cell CPT: inconclusive; ALOX12 inh: 3%

What do the screens show for `COc1cccc(-c2nnnn2[C@H]2CO[C@H]3[C@@H]2OC[C@@H]3NC(=O)c2ccc(N(C)C)cc2)c1`?
ALOX12 inh: -31%

How did CCc1nc2c(OCCOc3ccccc3)cccn2c1N(C)C(=O)C1CC1 do in these assays?
DT40 TDP1 no CPT: inconclusive; HT1080 IDH1KD tx: 9%; HT1080NT lethal: 10%; IL-1B inflam inh: -7; TDP1 cell CPT: 16µM*

Screens from PubChem BioAssay.
